Results: the supplement of paper PMC7156485
“And” between values parts separate entries of the source, which are not always exact repeats. Identical values can stand only once. ± gives the standard deviation of the averaged measurements.

Assays:
Details in all cases: concentration: 10 µM; 24 h
[1] = system: HCC1569; assay: cell number relative to DMSO (% of DMSO); higher = more cells (less growth inhibition / toxicity)
How it was run: (§1)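 Cells were seeded at 800 per well in 384-well plates with RPMI containing 10% FBS; both HCC1569 and TDF lines were used. Compounds were added at 10 µM for 24 h at 37 °C, in triplicate, before fixation in 3.7% formaldehyde and staining with a rabbit anti-H1.0 antibody, an AlexaFluor 647 secondary and DAPI. H1.0 nuclear intensity or cell number is reported as percent of the plate control using the median of replicates, and HCC1569 values were smoothed for positional effects.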

[2] = system: TDF; assay: as above
How it was run: as §1

[3] = system: TDF; assay: H1.0 immunofluorescence intensity relative to DMSO (% of DMSO); higher = stronger H1.0 induction, active = 120 or more
How it was run: as §1

[4] = system: HCC1569; assay: H1.0 immunofluorescence intensity relative to DMSO (% of DMSO); higher = stronger H1.0 induction, active = 140 or more
How it was run: as §1
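Throughout, for H1.0 immunofluorescence intensity relative to DMSO: TDF is a line of transformed human dermal fibroblasts of mesenchymal origin.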
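Throughout, for cell number relative to DMSO: TDF denotes transformed human dermal fibroblasts of mesenchymal origin.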

Row | SMILES | cell number [1] | cell number [2] | H1.0 immunofluorescence intensity [3] | H1.0 immunofluorescence intensity [4]
1 | NCCCP(=O)(O)O [3-Aminopropylphosphonic acid] | 97.9 | 90.3 | 95.4 (inactive) | 101 (inactive)
2 | Br.NCc1cc(=O)[nH]o1 [Muscimol hydrobromide] | 103 | 119 | 89.5 (inactive) | 91 (inactive)
3 | CCCN(CCC)C1CCc2c(F)ccc(O)c2C1.Cl (stereo not drawn) [S(-)-UH-301 hydrochloride] | 102 | 97.9 | 98.7 (inactive) | 96.3 (inactive)
4 | CCn1cc(C(=O)[O-])c(=O)c2ccc(C)nc21.[Na+] [Nalidixic acid sodium] | 107 | 107 | 86 (inactive) | 92.4 (inactive)
5 | COc1cc(C2c3cc4c(cc3C(O)C3COC(=O)C23)OCO4)cc(OC)c1OC (stereo not given) [Picropodophyllin] | 58.3 | 10.9 | 165 (active) | 128 (inactive)
6 | CCCn1c(C)c(C(=O)c2cccc3ccccc23)c2ccccc21 | 99.3 | 88.2 | 96.2 (inactive) | 100 (inactive)
7 | CC(=CC=CC(C)C(=O)O)C1CNC(C(=O)O)C1CC(=O)O (stereo not given) [Domoic acid] | 101 | 109 | 93.6 (inactive) | 86.3 (inactive)
8 | COC(=O)C(N)CCCN=C(N)N[N+](=O)[O-].Cl [NG-Nitro-L-arginine methyl ester hydrochloride] | 103 | 109 | 89.9 (inactive) | 92.5 (inactive)
9 | CC(=O)NBr [N-Bromoacetamide] | 105 | 101 | 96.8 (inactive) | 90.3 (inactive)
10 | CCC(CO)NC(=O)C1C=C2c3cccc4[nH]cc(c34)CC2N(C)C1.O=C(O)C=CC(=O)O (stereo not given) [Methylergonovine maleate] | 101 ± 2.1 | 100 ± 2.5 | 97.4 (inactive) | 92.3 (inactive)
11 | CCCCCC=CCC=CCCCCCCCC(=O)NCCO [Anandamide (18:2,n-6)] | 100 | 108 | 99.1 (inactive) | 94.4 (inactive)
12 | CC1CCC2(O)C3(C)CC4(O)OC2(C1O)C1(O)C3(O)C(OC(=O)c2ccc[nH]2)C(O)(C(C)C)C41C (stereo not given) [Ryanodine] | 106 | 101 | 93 (inactive) | 88 (inactive)
13 | COc1ccc(O)c(C(C)(C)C)c1 | 106 | 107 | 94.5 (inactive) | 91.3 (inactive)
14 | CC(C)C1(NC(=O)C2CC3c4cccc5[nH]cc(c45)CC3N(C)C2)OC2(O)C3CCCN3C(=O)C(Cc3ccccc3)N2C1=O.CS(=O)(=O)O (stereo not given) [Dihydroergocristine mesylate] | 100 | 110 | 91.4 (inactive) | 88.3 (inactive)
15 | COc1ccc2c(c[n+](C)c3c4cc5c(cc4ccc23)OCO5)c1OC.[Cl-] [Chelerythrine chloride] | 55.4 | 0.93 | – | 157 (active)
16 | C=CCN1CCC23c4c5ccc(O)c4OC2C(=O)CCC3(O)C1C5 (stereo not given) [Naloxone] | 98.5 | 96.7 | 99.5 (inactive) | 117 (inactive)
17 | Cl.Cl.Clc1ccc(N2CC3CCC(C2)N3)nn1 | 103 | 110 | 90.8 (inactive) | 95.7 (inactive)
18 | CC1(C)CCCC(C)(C)N1[O] | 99.1 | 96.8 | 100 (inactive) | 99.1 (inactive)
19 | NC(=O)CN1CCCC1=O [Piracetam] | 99.5 | 99.2 | 92 (inactive) | 103 (inactive)
20 | CC1OC1P(=O)([O-])[O-].[Na+].[Na+] (stereo not given) [Phosphomycin disodium] | 100 | 91.3 | 101 (inactive) | 101 (inactive)
21 | Cl.NCCc1c[nH]c2ccc(O)cc12 [Serotonin hydrochloride] | 102 | 118 | 90.1 (inactive) | 92.2 (inactive)
22 | CCN1CC2(C)CCC(OC)C34C5CC6CCC(O)(C5C(=O)O6)C(C(O)C23)C14 (stereo not given) [Heteratisine] | 103 | 105 | 96.1 (inactive) | 88.3 (inactive)

Row | SMILES | cell number [1] | cell number [2] | H1.0 immunofluorescence intensity [3] | H1.0 immunofluorescence intensity [4]
23 | CC1OC(OC2CC(O)C3(CO)C4C(O)CC5(C)C(C6=CC(=O)OC6)CCC5(O)C4CCC3(O)C2)C(O)C(O)C1O (stereo not given) [Ouabain] | 46.2 | 36.4 | 125 (active) | 126 (inactive)
24 | CN1C2CCC1CC(OC(=O)C(CO)c1ccccc1)C2 (stereo not given) [Atropine] | 104 | 110 | 93.7 (inactive) | 107 (inactive)
25 | CN1C2CCC1CC(OC(=O)C(CO)c1ccccc1)C2.CN1C2CCC1CC(OC(=O)C(CO)c1ccccc1)C2.O=S(=O)(O)O (stereo not given) [Atropine sulfate] | – | – | 91.7 (inactive) | 88.9 (inactive)
26 | CC1Cc2c(Cl)cc(C(=O)NC(Cc3ccccc3)C(=O)O)c(O)c2C(=O)O1 (stereo not given) [Ochratoxin A] | 107 | 92.7 | 103 (inactive) | 92.1 (inactive)
27 | CC1=CC(=O)C2=C(C)CC(O)C3C(C)C(=O)OC3C12 (stereo not given) [Austricin] | 101 | 97.7 | 96.7 (inactive) | 98.1 (inactive)
28 | COC(=O)C1(O)CC2OC1(C)n1c3ccccc3c3c4c(c5c6ccccc6n2c5c31)C(=O)NC4 (stereo not given) [K-252a, Nocardiopsis sp.] | 33.7 | 2.54 | – | 75.8 (inactive)
29 | CCCN(CCC)C(=O)Cc1c(-c2ccc(Cl)cc2)nc2c(Cl)cc(Cl)cn12 | 103 | 105 | 102 (inactive) | 100 (inactive)
30 | CC1Cc2cc3c(cc2C(c2ccc(N)cc2)=NN1)OCO3 (stereo not given) | 98.9 | 112 | 103 (inactive) | 98.2 (inactive)
31 | Nc1ccc(CCN2CCN(c3cccc(C(F)(F)F)c3)CC2)cc1 | 95.1 | 98.9 | 99.4 (inactive) | 107 (inactive)
32 | CC(O)=C(C#N)C(=O)Nc1cc(Br)ccc1Br | 100 and 108 | 99.5 and 103 | 99 (inactive) and 97.5 (inactive) | 111 (inactive) and 98.6 (inactive)
33 | Cc1ccc2c(c1)C1(CCN(CCc3nc(-c4ccccc4)oc3C)CC1)OC(=O)N2 | 85.9 | 91.1 | 107 (inactive) | 123 (inactive)
34 | CCCCCCCCCCCCCCCC(=O)OCC(COP(=O)([O-])OCC[N+](C)(C)C)OC(C)=O (stereo not given) | 102 | 102 | 98.7 (inactive) | 101 (inactive)
35 | CC1CCC2(NC1)OC1CC3C4CC=C5CC(O)CCC5(C)C4CCC3(C)C1C2C (stereo not given) [Solasodine] | 102 | 97.4 | 100 (inactive) | 89.2 (inactive)
36 | NCCCNCCSP(=O)(O)O [Amifostine] | 102.2 ± 1 | 104 ± 2.8 | 91.8 (inactive) | 98.1 (inactive)
37 | CN(C)C(=O)Oc1cccc([N+](C)(C)C)c1 [Neostigmine] | 104 | 112 | 96.8 (inactive) | 101 (inactive)
38 | Clc1ccc(C(c2ccc(Cl)cc2)n2cc[n+](CC(OCc3ccc(Cl)cc3Cl)c3ccc(Cl)cc3Cl)c2)cc1.[Cl-] (stereo not given) [Calmidazolium chloride] | 17.8 | 0.84 | – | 95.3 (inactive)
39 | CC12CCC3C(CCC4CC(O)CCC43C)C1CCC2=O (stereo not given) [Androsterone] | 95 | 113 | 91.7 (inactive) | 107 (inactive)
40 | CN1C2CCC1CC(OC(=O)C(CO)c1ccccc1)C2.CN1C2CCC1CC(OC(=O)C(CO)c1ccccc1)C2.O.O=S(=O)(O)O (stereo not given) [Atropine sulfate] | 102 | – | 91.8 (inactive) | 85.2 (inactive)
41 | C#C[C@]1(O)CC[C@H]2[C@@H]3CC[C@H]4Cc5nc6nc7ccccc7n6cc5C[C@]4(C)[C@H]3CC[C@@]21C | 74.8 | 88.1 | 99 (inactive) | 145 (active)
42 | Cl.Clc1ccc(N2CCN(Cc3c[nH]c4ncccc34)CC2)cc1 [L-745,870 hydrochloride] | 99.5 | 90.2 | 115 (inactive) | 102 (inactive)
43 | CCC1(C2=NCCN2)Cc2ccccc2O1.Cl (stereo not given) [Efaroxan hydrochloride] | 103 | 105 | 93.1 (inactive) | 94 (inactive)
44 | CC(C)(C)c1cc(C=C(C#N)C#N)cc(Br)c1O | 99.2 | 99.1 | 110 (inactive) | 99.8 (inactive)
